NS1 function inh: qHTS Assay for Inhibitors of Influenza NS1 Protein Function | Potency, µM (top dose mostly 46.1 µM) | actives 0.4% (n = 270,000); calls by dose curve; note: actives are rising curves; nearly all actives have a fitted effect of over 50% in size
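In this qHTS, NS1 from influenza A is expressed in budding yeast, where it slows growth. Cells are switched from glucose to 2% galactose medium (pH 6.0, -URA), treated with compound, and growth recovery is read at OD600.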
Shiga inhibitor: A qHTS for Small Molecule Inhibitors of Shiga Toxin; Vero cells, Shiga toxin protein synthesis inhibition reporter; inhibition, % at 38.7 µM; actives 9.2% (n = 290,000); in the data active = inhibition mostly above about 28%, no sharp cut-off; inactive = mostly below about 43%
Giardia FBPA inh: qHTS Assay for Inhibitors of Fructose-1,6-bisphosphate Aldolase from Giardia Lamblia | actives 0.71% (n = 290,000) | A8B2U2 | purified Giardia FBPA | Potency, µM (titrated, usually from 59.6 µM), usual class: inhibitors | AID 2451, 2010; note: nearly all actives have a fitted effect of over 55% in size
Target sequence (A8B2U2 whole entry, looked up): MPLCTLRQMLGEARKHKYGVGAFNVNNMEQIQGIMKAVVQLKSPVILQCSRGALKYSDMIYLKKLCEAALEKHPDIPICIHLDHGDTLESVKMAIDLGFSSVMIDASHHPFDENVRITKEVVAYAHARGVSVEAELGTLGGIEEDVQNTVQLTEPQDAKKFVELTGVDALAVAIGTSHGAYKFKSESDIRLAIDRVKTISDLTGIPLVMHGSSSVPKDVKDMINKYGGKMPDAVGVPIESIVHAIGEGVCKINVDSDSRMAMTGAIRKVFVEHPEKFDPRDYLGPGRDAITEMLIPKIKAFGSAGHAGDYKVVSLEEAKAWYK
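Giardia FBPA (40 nM reagent) was preincubated 10 min at RT with compound (up to 57.5 uM final), then substrate plus GAPDH/TPI/NAD/arsenate coupling system with diaphorase/resazurin was added; resorufin fluorescence (525/598 nm) was read after 20 min.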
Pf growth 48h: Primary qHTS for delayed death inhibitors of the malarial parasite plastid, 48 hour incubation; P. falciparum luciferase growth in erythrocytes, 48 h; Potency, µM (doses to about 28.7 µM), actives largely listed as inhibitors; actives 5.9% (n = 310,000); AID 504832, 2011
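Growth was read as firefly luciferase luminescence after a 48 h, 37 C, 5% CO2 exposure of compounds to reporter-bearing P. falciparum cultures (0.1% parasitemia, 2% hematocrit final) in Albumax-supplemented RPMI 1640.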
Cycloheximide cs: Cycloheximide Counterscreen for Small Molecule Inhibitors of Shiga Toxin; cell reporter, cycloheximide protein synthesis inhibition counterscreen; max response, %; actives 12% (n = 300,000); AID 2314, 2010; in the data active = max response mostly above about 13%, no sharp cut-off; inactive = mostly below about 14%; note: read at 38.3 µM for the half of the compounds with a filed dose
Pf growth 96h: Primary qHTS for delayed death inhibitors of the malarial parasite plastid, 96 hour incubation; P. falciparum luciferase reporter growth, 96 h; Potency, µM (titrated, usually from 28.7 µM), hits mostly inhibitors; actives 6.9% (n = 320,000); AID 504834, 2011
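Luminescence readout: decreased luciferase signal marks inhibited growth of reporter-expressing P. falciparum in infected red cells (2% hematocrit, 0.05% parasitemia final), exposed to compound two generations (96 h, 37 C, 5% CO2).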
A number is an active result; n = inactive; u = inconclusive; x = not tested or not shown; [ ] = dose if it differs, or a comment. Most compounds without a hit are left out; they make up all but 21% or so of the library. Unless noted, calls come from the whole dose curve; as a rule, active = well fitted curve in the direction sought with a large enough effect; inconclusive = small, poorly fitted or top-dose-only effect, or another doubt; inactive = no such curve, though single readings can be large; an effect the other way counts as inactive or inconclusive.

SMILES	NS1 function inh	Shiga inhibitor	Giardia FBPA inh	Pf growth 48h	Cycloheximide cs	Pf growth 96h
COC(=O)c1ccc(CC(C(=O)c2ccccc2)N(C)C)cc1 (stereo not drawn)	n	107.2	n	x	47.9	u
CC(C)(C)n1nnnc1C(c1cc2cc3c(cc2[nH]c1=O)OCO3)N1CCN(c2ccccc2)CC1 (stereo not drawn)	n	n	n	1.7µM	n	n
CCc1cc2c(=O)n(Cc3ccco3)c(SCC(=O)NCC3CCCO3)nc2s1 (stereo not drawn)	n	n	n	u	n	n
COc1ccc(NC(=O)c2cccc(N3C(=O)C4C5C=CC(C6CC56)C4C3=O)c2)cc1 (stereo not drawn)	n	n	n	u	n	u
CC1(C)Cc2c(sc3nc(-c4cc5ccccc5o4)n(N)c(=O)c23)CO1	n	n	n	n	19.1	u
COc1cccc(NC(=O)CN2C(=O)CSc3ccc(S(=O)(=O)N4CCC(C)CC4)cc32)c1	u	n	n	u	n	n
CCc1cc(=O)oc2cc(C)cc(OC(C)C(=O)NC(Cc3c[nH]c4ccc(O)cc34)C(=O)O)c12 (stereo not drawn)	u	n	n	n	n	n
CCCCCCn1c(N)c(C(=O)NCCN2CCOCC2)c2nc3ccccc3nc21	n	n	n	9.28µM	n	u
COc1ccc(C2CC(c3ccc(Br)cc3)=NN2C(=O)CSC2=NCCS2)cc1 (stereo not drawn)	u	n	n	u	n	4.7µM
COc1ccccc1OCCC(=O)NCc1ccc2c(c1)OCO2	x	n	n	n	n	n
Cc1ccccc1-c1cc(=O)c2c(O)cccc2o1	n	28.4	n	n	22.5	n
CC(=O)c1nnn(-c2cccc(C#N)c2)c1C	n	n	n	n	n	n
CCN(CC)CCN1C(=O)c2ccccc2NC1c1cccc(F)c1 (stereo not drawn)	n	n	n	u	n	x
COc1cc(OC)cc(-c2cc3nc4c(c(N5CCN(c6ncccn6)CC5)n3n2)CCCC4)c1	n	n	n	1.3µM	n	n
CCN(CC)S(=O)(=O)c1ccc(N2CCOCC2)c(NC(=O)CC23CC4CC(CC(Br)(C4)C2)C3)c1	n	n	n	n	n	10.4µM
O=C(Nc1ccccn1)c1ccc2c(c1)OCCO2	x	n	n	n	n	n
COC(=O)c1ccccc1C(=O)c1cccc2ccccc12	n	n	n	n	n	n
COc1ccc(-c2cn(CCc3c[nH]c4ccccc34)nn2)cc1	n	n	n	n	7.4	9.3µM
COc1cc(/C=N/Nc2nc(Nc3ccccc3)nc(-n3nc(C)cc3C)n2)cc(OC)c1OC	n	45.3	n	3.29µM	17.5	n
Cc1ccccc1NC(=O)NCCN1C(=O)C2C3C=CC(C3)C2C1=O (stereo not drawn)	u	n	n	n	n	u
O=C1[C@H]2[C@H]3[C@H](O)[C@H](O)C/C(=N/OC[C@@H](O)COCc4ccco4)[C@H]3CC[C@@H]2C(=O)N1C[C@@H]1CCCO1	x	x	n[12.9 µM]	x	x	x
Cc1ccc(NC(=O)CCSc2nnc(-c3ccco3)o2)cc1	n	n	n	n	n	u
O=C(COc1coc(CN2CCc3ccccc3C2)cc1=O)Nc1cccc(F)c1	x	x	x	n	x	4.7µM
O=C(Nc1ccc(F)cc1F)Nc1ccc(F)cc1F	n	85.6	n	n	30.3	n
O=C(/C=C\c1ccccc1)c1ccccc1O	x	x	n[12.9 µM]	x	x	x
CCn1c(=O)c(CCC(=O)N2CCN(c3ccccn3)CC2)c(C)c2c(C)nn(-c3cccc(C)c3)c21	n	n	x	9.3µM	n	u
COc1ccccc1CC(=O)Nc1nc(-c2ccc(F)c(F)c2)cs1	n	44	n	u	26	u
N=C(N)SCc1cc(Cl)cc(Cl)c1O	n	x	x	x	x	x
CC(=O)c1c(C)[nH]c(C(=O)NC2=NCCS2)c1C	n	30.4	n	n	16.7	n

Screens deposited in PubChem by National Center for Advancing Translational Sciences (NCATS).
